# Measurements taken from the OligoGym collection.
# Tests used:
# Test in all cases: pooled miR-30 sensor sort-seq; sequence = guide strand
# Conditions in all cases: shRNA
# HES7 = molecular target: HES7
# HERC1 = molecular target: HERC1
# HERC3 = molecular target: HERC3
# HEPH = molecular target: HEPH
# HHATL = molecular target: HHATL
# HIP1R = molecular target: HIP1R
# HINT3 = molecular target: HINT3
# HIC1 = molecular target: HIC1
# Further: reference of the scale not given here.
sequence,measurement,setting,value
AAACCGGACAAGTAGCAGCTGG,sensor-assay potency score (higher = more potent),HES7,-0.705
TTATGTTCTTATAACATCTATG,sensor-assay potency score (higher = more potent),HERC1,-0.965
AACCGGACAAGTAGCAGCTGGC,sensor-assay potency score (higher = more potent),HES7,-1.06
TTCATAGGCATACTGCTCCTGA,sensor-assay potency score (higher = more potent),HERC1,-0.419
AGCGGCTTGAGCATCTTGGGGC,sensor-assay potency score (higher = more potent),HES7,-0.755
TTCTCCAACCAGCTTAACCTTC,sensor-assay potency score (higher = more potent),HERC1,-1.11
TATCTCCGCTTTCTCCAGCTTC,sensor-assay potency score (higher = more potent),HES7,-1.2
TATCTGAACAACACCATTGATT,sensor-assay potency score (higher = more potent),HERC3,-0.697
TTTGGGGCGCAGATAGCCGTGC,sensor-assay potency score (higher = more potent),HES7,-0.737
ATAATATCTGAACAACACCATT,sensor-assay potency score (higher = more potent),HERC3,-1.67
TTTCTCCAGCTTCGGGTTCCGG,sensor-assay potency score (higher = more potent),HES7,-1.22
TTCTGCACTAGTCACATTGGTC,sensor-assay potency score (higher = more potent),HERC1,-0.675
TTGAACTATATGCACACACATA,sensor-assay potency score (higher = more potent),HERC3,-1.08
TATTCATGTAAAACTGTCCTTT,sensor-assay potency score (higher = more potent),HERC1,-0.17
TACATTGAGTAACTTCTTGTAG,sensor-assay potency score (higher = more potent),HERC3,0.402
TAGCTTTCTCGGCAGATCGTGA,sensor-assay potency score (higher = more potent),HERC3,-0.772
TTGTGCTCTACAAAACACGTGT,sensor-assay potency score (higher = more potent),HERC3,0.203
TACTTTGCCACCACACACCTTT,sensor-assay potency score (higher = more potent),HERC3,0.0362
TACAGCTTTCTTGTATCTGGAA,sensor-assay potency score (higher = more potent),HEPH,-0.122
TTGGGCGCCCCGTCTTGTCTGT,sensor-assay potency score (higher = more potent),HES7,-1.06
TAGTTGTCCATGTCGATTGAGC,sensor-assay potency score (higher = more potent),HERC1,-0.739
TAGTGGTTGAGAAACATTCTAA,sensor-assay potency score (higher = more potent),HERC1,-0.582
TTTCTGTAGTGAACATAGCAGT,sensor-assay potency score (higher = more potent),HERC1,-0.617
TTAGCAAACAGCACATGTCCGG,sensor-assay potency score (higher = more potent),HHATL,-0.577
TTCGCTCCCTCAAGTAGCCCAC,sensor-assay potency score (higher = more potent),HES7,-0.598
TAACAGACACATCCTTTCGATA,sensor-assay potency score (higher = more potent),HERC1,-0.966
TTCCGGAGGTTCTGGTCCCGGG,sensor-assay potency score (higher = more potent),HES7,-1.41
TATGTCACTGTCCAGAGGCTGG,sensor-assay potency score (higher = more potent),HEPH,-1.3
TTATCTAGTACTTTGCTGGGGT,sensor-assay potency score (higher = more potent),HERC3,0.669
TATTGTAACCCACTTCTGCGGT,sensor-assay potency score (higher = more potent),HERC1,-0.596
AAGCGAAGCAGGCACTCGCGGA,sensor-assay potency score (higher = more potent),HES7,-1.48
TAACTTCTCAAATAACACCCTA,sensor-assay potency score (higher = more potent),HERC3,-0.57
ATATAGACCACATCTCACCCGC,sensor-assay potency score (higher = more potent),HES7,-0.0228
TAACAGAATGGACATCTGCTGA,sensor-assay potency score (higher = more potent),HERC1,-0.647
TACCTCATCTGTCACCTCCAGG,sensor-assay potency score (higher = more potent),HIP1R,-0.947
TATAACTGACTACTTACTGAGA,sensor-assay potency score (higher = more potent),HINT3,-0.693
ATATTTGCAAAGCCAGTCGTTG,sensor-assay potency score (higher = more potent),HHATL,-0.866
TATCATATATATAAAATCCTTA,sensor-assay potency score (higher = more potent),HINT3,-0.582
TTGATTAACAGAATTTGTCTTA,sensor-assay potency score (higher = more potent),HINT3,0.577
ATCGTGTCCAGCATCGTCTGCC,sensor-assay potency score (higher = more potent),HIC1,-0.128
ATTGACTCTATAAACCAACTTG,sensor-assay potency score (higher = more potent),HINT3,-0.483
TTGGCGAACTTGAGGTCGCTGG,sensor-assay potency score (higher = more potent),HHATL,-0.951
TTTGGGGCAACCATCGTGCAGA,sensor-assay potency score (higher = more potent),HHATL,-0.825
TACAGCTCGGCGCAGTGCGTGT,sensor-assay potency score (higher = more potent),HIC1,-1.35
TGCTCTTGTAGTCGTCGCCGTC,sensor-assay potency score (higher = more potent),HIC1,-0.864
TATCTTTGAAGCAAATTAGGTC,sensor-assay potency score (higher = more potent),HINT3,-0.138
TTGTAGCTCTTGTCGCACGACG,sensor-assay potency score (higher = more potent),HIC1,-1.22
ATGTTGTTGACATCGGTCCCAG,sensor-assay potency score (higher = more potent),HIP1R,-0.946
TTGAGCAGGTCAGCTAAGGAGT,sensor-assay potency score (higher = more potent),HHATL,-0.763
TTTGAAGCAAATTAGGTCCTCA,sensor-assay potency score (higher = more potent),HINT3,0.444
TTTGTCAAGCTGGTGGTCCTGT,sensor-assay potency score (higher = more potent),HIP1R,0.332
TTGTAGTCGTCGCCGTCGCCGC,sensor-assay potency score (higher = more potent),HIC1,-1.19
TTGTCGCACGACGCGCAGCGGT,sensor-assay potency score (higher = more potent),HIC1,-1.62
TTCTTGGACAGGTCCAGGCCAC,sensor-assay potency score (higher = more potent),HIC1,-0.94
TAGCAAACAGCACATGTCCGGA,sensor-assay potency score (higher = more potent),HHATL,-0.627
TTGACTCTATAAACCAACTTGG,sensor-assay potency score (higher = more potent),HINT3,-0.569
TTGTACATGATGATGGCCCAGA,sensor-assay potency score (higher = more potent),HHATL,-0.478
TCAGCCACATCCATCTTCCGGC,sensor-assay potency score (higher = more potent),HHATL,-0.0987
TGAGGTTGCGTTGCTGTGCGAA,sensor-assay potency score (higher = more potent),HIC1,-0.814
TACCACTTCATGCTGAACCAAG,sensor-assay potency score (higher = more potent),HINT3,-0.805
